Screens from PubChem.
L3MBTL1 block: inhibitors of human L3MBTL1 | AlphaScreen L3MBTL1–H3K9me1 peptide binding | Potency, µM (series often up to 57.1 µM), without a hit: at the top dose activity, negative = inhibition, actives largely listed as inhibitors | AID 485360 | hit rate 0.66% among 230,000 | Q9Y468; also: potency is read from the fitted curve at half-maximal effect; % is scaled to controls: 0 for no effect and ±100 for the full control effect; nearly all actives have a fitted effect of over 60% in size
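L3MBTL1 (50 nM) pre-complexed 30 min with biotinylated H3(1-15)K9me1 peptide (75 nM), then compounds added for 30 min at room temperature; AlphaScreen streptavidin donor/nickel chelate acceptor beads (10 ug/mL final) read after 30 min dark incubation.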
PI5P4Ka inh: inhibitors of human PI5P4K alpha; hit rate 1.2% among 330,000; max response, %; AID 652105; PI5P4Kalpha enzyme, ADP-Glo luminescence, 60 min; hits give low values; P48426; active = max response of -50% or lower; inconclusive = between -30% and -50%; inactive = -30% or higher; also: value at the top dose of about 77 µM; % is scaled to controls: 0 for no effect and ±100 for the full control effect
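Controls without substrate or without enzyme flank wells where PI5P4Kalpha converts substrate using 5 microM ATP (final). Incubation lasts 60 minutes at room temperature; ADP formed is read by ADP-Glo luminescence.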
G9a inh: blocks human histone lysine methyltransferase G9a. G9a H3K9 monomethylation, AlphaScreen, 2 h. hit rate 8.8% among 350,000. Potency, µM (highest dose often 102 µM), for inactives: at the highest dose activity, negative = inhibition, most hits filed as inhibitors. Q96KQ7; also: potency is read from the fitted curve at half-maximal effect; % is scaled to controls: 0 for no effect and ±100 for the full control effect; nearly all actives have a fitted effect of over 75% in size
Target sequence (Q96KQ7 913-1193 limits assumed): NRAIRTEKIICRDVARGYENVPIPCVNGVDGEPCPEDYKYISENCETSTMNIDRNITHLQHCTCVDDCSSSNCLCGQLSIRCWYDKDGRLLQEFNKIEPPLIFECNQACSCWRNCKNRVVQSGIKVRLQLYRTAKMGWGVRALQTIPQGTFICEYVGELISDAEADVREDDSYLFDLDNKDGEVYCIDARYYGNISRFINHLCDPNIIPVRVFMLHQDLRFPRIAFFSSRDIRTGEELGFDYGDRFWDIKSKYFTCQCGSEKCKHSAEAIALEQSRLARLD
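Chemiluminescent proximity detection of H3K9 monomethylation, read after 10 min bead incubation in the dark. Reaction: 20 nM G9a, 500 nM biotin-H3K9 peptide, 20 uM SAM cofactor, 2 h, room temperature, following 15 min enzyme-compound preincubation.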
BAZ2B inh: BAZ2B (human) inhibition; AlphaScreen BAZ2B-H3K14Ac peptide displacement; AID 504333; Potency, µM (top dose mostly 114 µM), inactives show at the highest dose activity change, negative = inhibition, most hits filed as inhibitors; hit rate 4.4% among 360,000; also: potency is read from the fitted curve at half-maximal effect; % is scaled to controls: 0 for no effect and ±100 for the full control effect; nearly all actives have a fitted effect of over 60% in size
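Multi-concentration screen (max 110 uM) measuring displacement of acetylated histone H3 peptide from BAZ2B by AlphaScreen, using 50 nM protein, 50 nM peptide and 10 ug/mL streptavidin donor plus Ni-chelate acceptor beads.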
HP1b binding inh: inhibitors of HP1-beta chromodomain binding to methylated histone tails; P83916; Potency, µM (highest dose often 114 µM), without a hit: at the top dose activity change, negative = inhibition, actives largely listed as inhibitors; hit rate 0.56% among 390,000; AlphaScreen HP1-beta / biotin-H3K9me3 peptide binding; also: potency is read from the fitted curve at half-maximal effect; nearly all actives have a fitted effect of over 70% in size
Target sequence (P83916 whole entry, looked up): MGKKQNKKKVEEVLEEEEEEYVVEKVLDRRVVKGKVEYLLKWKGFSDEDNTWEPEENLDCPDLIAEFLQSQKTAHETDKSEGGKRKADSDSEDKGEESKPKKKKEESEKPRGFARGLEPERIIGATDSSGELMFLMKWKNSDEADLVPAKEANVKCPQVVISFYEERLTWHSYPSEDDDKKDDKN
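AlphaScreen: HP1-beta (50 nM) preformed 30 min with biotin-H3(1-18)K9me3 peptide (50 nM) in PBS pH 7.4, 0.01% Tween-20. Compound added for 30 min at RT, then streptavidin donor/nickel chelate acceptor beads (10 ug/mL) for 30 min.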
JMJD2A Tudor: blocks the human JMJD2A Tudor domain; O75164; AlphaScreen JMJD2A-Tudor / H3K4me3 peptide binding; Potency, µM (doses to about 114 µM), inactives show at the highest dose activity change, negative = inhibition, hits mostly inhibitors; hit rate 4.4% among 390,000; also: potency is read from the fitted curve at half-maximal effect; % is scaled to controls: 0 for no effect and ±100 for the full control effect; nearly all actives have a fitted effect of over 50% in size
An asterisk follows results filed as active; [ ] = remark or other dose. Rows were chosen to be rich in hits. Some 11% of all compounds tested hit in one or more screens of this group. Unless noted, calls follow the shape of the dose curve; as a rule, active = well fitted inhibition curve with a large enough effect; inconclusive = small, poorly fitted or top-dose-only effect; inactive = no such curve, though single readings can be large or run the other way.

Results for CCCCNc1c(-c2cccc(-c3ccc(OC)cc3)c2)nc2cc(C)ccn12 ?
L3MBTL1 block: -11%; PI5P4Ka inh: inconclusive; HP1b binding inh: -8%; JMJD2A Tudor: inconclusive

Results for CC(C)OC(=O)c1sc2nc(-c3ccccc3)ccc2c1N ?
L3MBTL1 block: 21%; BAZ2B inh: 5%; HP1b binding inh: 44%; JMJD2A Tudor: 19%

Results for COc1ccc(Nc2c(-c3ccc(Cl)cc3)nc3cnccn23)cc1OC ?
G9a inh: 13µM*; BAZ2B inh: 45µM*; HP1b binding inh: -37%; JMJD2A Tudor: 56µM*

Results for Cc1cccc(-c2noc(-c3ccc(N4CCN(C)CC4)c([N+](=O)[O-])c3)n2)c1 ?
G9a inh: -27%[59 µM]; BAZ2B inh: -1%; HP1b binding inh: 51%; JMJD2A Tudor: -10%

How did CCOC(=O)c1c(NC(=O)CSc2ncn[nH]2)sc(C(C)=O)c1C do in these assays?
PI5P4Ka inh: 9; G9a inh: 19%; BAZ2B inh: 56µM*; HP1b binding inh: 36%; JMJD2A Tudor: -12%

Results for CCn1c(SCC(=O)N/N=C/C=C/c2ccco2)nnc1-c1ccccc1 ?
L3MBTL1 block: inconclusive; PI5P4Ka inh: inconclusive; G9a inh: 16µM*; BAZ2B inh: inconclusive; HP1b binding inh: -11%; JMJD2A Tudor: inconclusive

Results for Cc1cccc(N2CCN(c3nc4ccccc4c4nnc(C)n34)CC2)c1C ?
G9a inh: -4%[59 µM]; BAZ2B inh: 0%; HP1b binding inh: 30%; JMJD2A Tudor: -13%

How did CCCn1c(C(CO)Nc2nc(-c3cccc(Br)c3)cs2)nc2ccccc21 (stereo not drawn) do in these assays?
L3MBTL1 block: -7%; PI5P4Ka inh: -2; G9a inh: 45µM*; BAZ2B inh: inconclusive; HP1b binding inh: -6%; JMJD2A Tudor: inconclusive

How did O=C(NC(=S)N1CCCCC1)c1csc([N+](=O)[O-])c1 do in these assays?
L3MBTL1 block: 1%; PI5P4Ka inh: -4; G9a inh: 25µM*; BAZ2B inh: -32%; HP1b binding inh: -21%; JMJD2A Tudor: -13%

How did Cc1cc(=O)n(CCCO)c(O)c1C#N do in these assays?
L3MBTL1 block: 2%; PI5P4Ka inh: -14; G9a inh: 45µM*; BAZ2B inh: -31%; HP1b binding inh: 16%; JMJD2A Tudor: -13%

Results for COc1ccc2c(CN3CCN(c4ccccc4OC)CC3)cc(=O)oc2c1 ?
PI5P4Ka inh: -1

Results for O=C(NCc1ccco1)C12CN(Cc3ccccc3)CC1C(c1cccc([N+](=O)[O-])c1)=NO2 (stereo not drawn) ?
L3MBTL1 block: -9%; PI5P4Ka inh: -26; G9a inh: 45µM*; BAZ2B inh: inconclusive; HP1b binding inh: -7%; JMJD2A Tudor: inconclusive

Results for Cc1cc(NC(=O)c2cc(-c3ccc(Cl)cc3)on2)n(-c2ccccc2)n1 ?
G9a inh: -31%[59 µM]; BAZ2B inh: 2%; HP1b binding inh: 20%; JMJD2A Tudor: -6%

What do the screens show for `CCOCCCn1c(SCC(=O)Nc2ccc(F)cc2)nc2c(sc3ccccc32)c1=O`?
G9a inh: 7%[59 µM]; BAZ2B inh: 3%; HP1b binding inh: 9%; JMJD2A Tudor: -18%

How did O=C(CCNS(=O)(=O)c1ccc2c(c1)CCCC(=O)N2)NCc1ccccc1Cl do in these assays?
G9a inh: -2%[59 µM]; BAZ2B inh: 6%[57.1 µM]; HP1b binding inh: 7%; JMJD2A Tudor: -13%

What do the screens show for `COCCCN1C(=O)C(=O)/C(=C(/O)c2ccc(OC(C)C)c(C)c2)C1c1ccncc1` (stereo not drawn)?
L3MBTL1 block: 1%; PI5P4Ka inh: 0; G9a inh: 40µM*; BAZ2B inh: inconclusive; HP1b binding inh: 22%; JMJD2A Tudor: -23%

Results for COc1ccc(C(C)NC(=S)NC2CCCC2)cc1OC (stereo not drawn) ?
L3MBTL1 block: 6%; PI5P4Ka inh: -4; G9a inh: 18µM*; BAZ2B inh: -6%; HP1b binding inh: 2%; JMJD2A Tudor: -14%

Results for CCOC(=O)C(CCCCOc1cccc(CC)c1)C(=O)OCC ?
L3MBTL1 block: 109%; PI5P4Ka inh: 5; G9a inh: 163%[59 µM]; BAZ2B inh: 153%; HP1b binding inh: 118%; JMJD2A Tudor: -76%

Results for Cc1ccc(C2=NN=C(NC(=O)CSc3nnc4c5ccccc5n(C)c4n3)SC2)cc1 ?
L3MBTL1 block: -28%; PI5P4Ka inh: inconclusive; G9a inh: 45µM*; BAZ2B inh: -10%; HP1b binding inh: 15%; JMJD2A Tudor: inconclusive

Results for O=S(=O)(c1ccc(C(F)(F)F)cc1)N1CCN(c2nc(-c3cccs3)nc3ccccc23)CC1 ?
HP1b binding inh: 64%; JMJD2A Tudor: -12%

Results for Cc1cccc(C2=N[C@@H](Cc3ccccc3)CO2)c1 ?
G9a inh: 6%

How did Cc1ccccc1N1CCN(CCCCN2C(=O)C3CCCN3C2=O)CC1 (stereo not drawn) do in these assays?
L3MBTL1 block: -6%; PI5P4Ka inh: -5; G9a inh: 2%[59 µM]; BAZ2B inh: -27%; HP1b binding inh: 17%; JMJD2A Tudor: -6%

What do the screens show for `Cc1ccc2nc3c(cc2c1)c(C)nn3-c1ccccc1`?
PI5P4Ka inh: 20; G9a inh: inactive; BAZ2B inh: 416%; HP1b binding inh: inactive; JMJD2A Tudor: 476%

Results for CCOC(=O)Cc1c(C)[nH]c(=S)[nH]c1=O ?
L3MBTL1 block: 3%; PI5P4Ka inh: 2; G9a inh: -19%[59 µM]; BAZ2B inh: -13%; HP1b binding inh: 20%; JMJD2A Tudor: 56µM*

How did CCC(=O)N1c2ccccc2CC1C(=O)NCCc1ccccc1Cl (stereo not drawn) do in these assays?
G9a inh: -31%[59 µM]; BAZ2B inh: -2%; HP1b binding inh: 40%; JMJD2A Tudor: 1%

What do the screens show for `Cc1[nH]n(-c2ccccc2)c(=O)c1N=Nc1ccc2c(c1)OCCO2`?
L3MBTL1 block: inconclusive; PI5P4Ka inh: 16; G9a inh: 7.1µM*; BAZ2B inh: 6.3µM*; HP1b binding inh: inconclusive; JMJD2A Tudor: 22µM*

What do the screens show for `COc1ccc(CNC(=O)C2CCCN(C(=O)N3CCOc4ccccc43)C2)cc1` (stereo not drawn)?
G9a inh: -47%[59 µM]; BAZ2B inh: -5%; HP1b binding inh: 25%; JMJD2A Tudor: -10%

How did CC(C)(C)NC(=O)CN(C(=O)CS(=O)CC(=O)Nc1ccc(F)cc1)c1ccccc1 (stereo not drawn) do in these assays?
L3MBTL1 block: 9%; G9a inh: 50µM*; BAZ2B inh: 2%; HP1b binding inh: 22%; JMJD2A Tudor: -16%

Results for O=C(O)CC1(CC(=O)Nc2cc3ccccc3cn2)CCCCC1 ?
L3MBTL1 block: -4%; PI5P4Ka inh: -1; G9a inh: 89µM*; BAZ2B inh: -29%; HP1b binding inh: 31%; JMJD2A Tudor: -5%
